About 83,000 compounds went through this panel and 20% of them were active in at least one assay; those are over-represented in the sample as a whole.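 The test compound was applied at a single concentration to cells in 96-well plates for 48 hours, and percent growth was recorded.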 Unmarked numbers belong to inactive results. Active and inactive are the calls of the source.

In this assay the test system is COLO 205 colon. The experiment in a line: NCI-60 one-dose screen, 48 h (100 = growth as untreated, 0 = no growth, -100 = all killed). Conditions: 10 µM unless noted. As for the experimental part: Cells are grown in 96 well plates and exposed to the test compound for 48 hours. Compounds are tested at a single concentration, which is 10^-5 M for most compounds. The reported endpoint is percent growth (GI% or GIPRCNT), where numbers from 0 - 100% represent growth inhibition, and numbers from -100% - 0 represent cell death. For example, a value of 40 represents 60% growth inhibition. A value of 0 means no net growth occurred over the course of the experiment. A value of -40 indicates 40% of cells at the beginning of the experiment died by the end of the experiment. A value of -100 means all cells are dead at the end of the experiment.
NCI-60 Human Tumor Cell Lines Screen was performed using the standard one-dose NCI protocol, which is described in more detail at https://dtp.cancer.gov/discovery_development/nci-60/default.htm.
Compounds with GIPRCNT values below 10 were considered active. Activity score was based on GIPRCNT using the following formula: […]
Score is 0 for GIPRCNT values of 100 or above, 50 for GIPRCNT values of 0, and 100 for GIPRCNT values of -100.
On to `CN(C)c1cccc2c(S(=O)(=O)N[C@H]3CC[C@H]4[C@@H]5CCc6cc(O)ccc6[C@H]5CC[C@]34C)cccc12`, for which the growth is 8.09% (active).

As for `O=C1/C(=C/c2ccc([N+](=O)[O-])s2)Oc2ccc(Br)cc21`, the growth was -80% (active).

Turning to `COc1ccc(-c2cncn2-c2ccc(-c3nc4cc(OC)c(OC)c(OC)c4s3)cc2)cc1N`, the growth is 46.2%.

For the compound `CN(CC(=O)Nc1nc2ccccc2[nH]1)S(=O)(=O)c1ccc(Cl)cc1`, the growth was 95.6%.

Regarding `COc1cccc(C2C(C#N)=C(N)Oc3cc(OC)ccc32)c1` (stereo not given), the growth is -73.4% (active).

`Cc1ccccc1NC(=O)c1cc2ccccc2cc1O`: the growth is 119%.

With `COC1=CC(c2ccc[nH]2)=N/C1=C\c1[nH]c(C)c(C(=O)CCC(=O)Oc2ccc3c(c2)CCC2C3CC[C@]3(C)C(=O)CC[C@@H]23)c1C` (stereo not given in full), the growth was 87.9%.

For the compound `COc1ccc2c(c1)[nH]c(=O)c1c3cc(OC)c(OC)cc3cn21`, the growth was -34.8% (active).

On to `O[C@@H]1Cc2ccc3ccccc3c2N[C@H](c2ccoc2)C1`, for which the growth was 107%.

Regarding `O=C1CC(=O)N(c2ccccc2)O1`, the growth was 92.3%.

`O=C(Cc1ccccn1)C(F)(F)C(F)(F)C(F)(F)F`: the growth is 127%.

`O=C(/C=C/c1ccc(O)c(O)c1)N1CCN(c2ccc(Cl)cc2)CC1`: the growth was 71.4%.

For `N#CCNc1ccccc1N`, the growth is 90.2%.

In the case of `CCCCCCOc1ccc(/C=N/NC(N)=S)cc1`, the growth is 50.2%.

For the compound `COc1cc(C2=NN(C(C)=O)C(c3ccc(OC(C)=O)cc3OC(C)=O)O2)c(OC(C)=O)c2ccccc12` (stereo not given), the growth was 10.4%.

Regarding `CC(CCC(=O)O)(NC(=O)c1ccc([N+](=O)[O-])cc1)C(=O)O` (stereo not given), the growth is 107%.

On to `S=c1[nH]nc2sc3ccccc3n12`, for which the growth was 104%.

As to `COc1ccc2nc(-c3ccc(-n4cncc4-c4ccc(OC)c(N)c4)cc3)sc2c1`, the growth is 105%.

As for `CCCCC(C#N)C(N)=O` (stereo not given), the growth was 124%.

Turning to `C=C1CC[C@@H]2[C@](C)(COC(C)=O)[C@H](OC(C)=O)CC[C@@]2(C)[C@@H]1CC(Nc1ccc(S(=O)(=O)Nc2cc(C)on2)cc1)C1=CCOC1=O` (stereo not given in full), the growth is 29%.

Regarding `CC(C)c1ccc(C(=O)Nc2sc3c(CN(C)C)c(O)ccc3c2C(N)=O)cc1`, the growth was 47.1%.

With `Cc1ccc(C(O)C2=CC(=O)c3ccccc3C2=O)cc1` (stereo not given), the growth is 107%.

Consider `O=C(NN(C(=O)c1ccccc1)c1cccs1)c1ccccc1`, for which the growth was 106%.

Turning to `Oc1ccccc1C=Nc1ccccc1N=Cc1ccccc1O.[Cu+2]`, the growth was 83.7%.

As to `O=C(C=C=Nc1ccccc1)C(=O)N=C=Cc1ccccc1`, the growth is 13.5%.

With `O=C1C[C@@H]2/C(=C(O)\C=C\c3ccccc3)C(=O)C=C[C@@H]2O1`, the growth was -73.4% (active).

In the case of `O=[N+]([O-])c1ccc2c(c1)S(=O)c1cc([N+](=O)[O-])ccc1N2`, the growth was 108%.

With `c1ccc(Nc2nnc(-c3cc(-c4cccnc4)n(-c4ccccc4)n3)s2)cc1`, the growth was 83.3%.

In the case of `CCOC(=O)/C=C(/C)Sc1cc(O)c2ccccc2c1O`, the growth was 46.6%.

Take `CCCCCCCC/C=C\CCCCCCCCOc1ccccc1CC(=O)NCC[N+]1(C)CCCC1`: the growth is 43.1%.

As for `O=C(Nc1ccc(Oc2ccc(NC(=O)Nc3ccc([N+](=O)[O-])cc3)cc2)cc1)Nc1ccc([N+](=O)[O-])cc1`, the growth was -51.1% (active).

Take `N#CCCCCCn1c2ccccc2c2c3c(c4c5ccccc5[nH]c4c21)C(=O)N(O)C3=O`: the growth is 26.7%.

As for `Cc1nn(-c2ccc(Cl)cc2)c2nc3c(nc12)C(=O)c1ccccc1-3`, the growth is 95.2%.

`Clc1ccc(-n2cnc3c(Cl)ncnc32)cc1Cl`: the growth was 92.2%.

Turning to `CC(C)c1nc(N(C)S(C)(=O)=O)nc(-c2ccc(F)cc2)c1/C=C/[C@@H](O)C[C@@H](O)CC(=O)O`, the growth is 105%.

Take `COc1ccccc1[C@H]1c2[nH]c3ccccc3c2C[C@H]2C(=O)N(CCCCCCC(=O)NO)CC(=O)N12`: the growth was 26.9%.

On to `CN=C(NC)N/N=C(C)\C=N\NC(=NC)NC`, for which the growth was 102%.

`CN1C(=O)/C(=C/c2nc(-c3cccc(F)c3)n3ccccc23)c2ccccc21`: the growth is 93%.

Regarding `COc1cc2c(cc1OCCCOc1ccc(-c3cc4ccccc4c4ccccc34)cc1)N=C[C@@H]1CCCN1C2=O`, the growth is -0.637% (active).

Consider `Cc1nn(-c2ccc(Cl)cc2)c2nc3c(nc12)c(=O)oc1ccccc13`, for which the growth was 123%.

These data come from PubChem BioAssay (NCI).
